From PubChem BioAssay
Compounds with a hit are over-represented: about 4.1% of the library has one in this group of screens.
Peg3 prom inh – Peg3 promoter-driven luciferase inhibitors, primary screen, cell-based, HeLa, luciferase luminescence. inhibition, % at 20 µM. 360,000 compounds, 1.7% hits. HeLa PEG-Prom luciferase reporter, overnight. AID 588405, 2011;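 active = inhibition of at least 50% at 20 µM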
TWEAK Fn14 block – inhibitors of TWEAK-Fn14 signaling, primary screen, luciferase reporter cells, uHTS; TWEAK-stimulated Fn14 reporter cells, luciferase luminescence, 8 h; inhibition, % at 10 µM; 360,000 compounds, 2% hits; AID 1159606, 2016; in the data active = inhibition above about 50%
Shn3 inh set2 – reduction of Shn3 3'UTR firefly luciferase signal, primary screen, Schnurri-3 inhibitor project, cell-based, Clone20 osteoblasts, set 2; Clone20 osteoblast Shn3 3'UTR firefly luciferase, 24 h; inhibition, % at 12.5 µM; 360,000 compounds, 0.52% hits;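 active = mean inhibition of at least 75% with every replicate also reaching 75%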
TROY signal inh – inhibitors of TROY-driven NF-kB signaling, primary screen, Q293 LMP1-TROYcd cells, NF-kB luciferase, uHTS | Q293 LMP1-TROYcd NF-kB luciferase reporter, 4 h | inhibition, % at 10 µM | 360,000 compounds, 0.98% hits;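 active = compounds whose plate-normalised and pattern-corrected inhibition of the luciferase reporter signal at the single screening dose is 50% or more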
MITF TRPM1 inh – inhibitors of MITF-dependent TRPM1 promoter reporter, primary screen, cell-based, SK-MEL-5, single point, luciferase; SK-MEL-5 TRPM1 promoter luciferase, 24 h; inhibition, % at 12.5 µM; 330,000 compounds, 0.83% hits; AID 488899, 2010;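 active = mean inhibition across replicates of 60% or more, whatever share of single replicates reaches that level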
EBV LMP1 NFkB – EBV LMP1-driven NF-kappaB luciferase reporter inhibitors, primary screen, cell-based, luminescence, single point; inhibition, % at 12.5 µM; AID 504558, 2011; LMP1-induced NF-kappaB luciferase reporter cells; 350,000 compounds, 0.69% hits; in the data active = inhibition above about 41%
Each line names hits and unclear results; the compound was inactive in the other large screens; ! = not active in a repeat.

CCCCNc1c(-c2ccc(OC)c(SC3CCCCC3)c2)nc2ccc(Cl)cn12	none
NC(N)=N/N=C/c1ccc(OCc2ccccc2Cl)cc1	Peg3 prom inh 103
COc1ccc(-c2nc3cnccn3c2NCc2ccccc2)cc1SC1CCCCC1	none
O=C1S/C(=C\c2ccc(N3CCOCC3)o2)C(=O)N1Cc1c(F)cccc1Cl	Shn3 inh set2 96.3
COC(=O)c1ccc(-n2c(C)cc(C(=O)CSc3ccc(NC(C)=O)cc3)c2C)cc1	none
COc1ccccc1C=NN=C(N)C(N)=NN=Cc1ccccc1OC	none
Cc1cccc(C2(c3cccc(C)c3)CC2C(=O)Nc2ccc([N+](=O)[O-])cc2O)c1 (centres undefined)	Peg3 prom inh 54, TWEAK Fn14 block 74, TROY signal inh 60, MITF TRPM1 inh 66
CC(=O)c1cc2ccc(O)cc2oc1=O	none (no result: Shn3 inh set2)
CN(Cc1ccccc1)c1ncc(C=O)s1	none
O=C(C1CC(=O)N(c2ccc3c(c2)OCCO3)C1)N1CCN(Cc2ccccc2F)CC1 (centres undefined)	EBV LMP1 NFkB 70
COc1ccc(Cc2nnc(SCC(=O)Nc3ccccc3C#N)o2)cc1	none
c1ccc(-c2noc(-c3ccc4ccccc4c3)n2)cc1	TWEAK Fn14 block 81, TROY signal inh 69
CN(C)c1ccc(N=C/C=C2/N(C)c3ccccc3C2(C)C)cc1	TWEAK Fn14 block 60.7
Cc1ccc(S(=O)(=O)Nc2c(C)nc3nc(C)[nH]n3c2=O)c(C)c1	none
C=CCNC(=O)C1CC1(c1cccc(C)c1)c1cccc(C)c1 (centres undefined)	none (no result: MITF TRPM1 inh, EBV LMP1 NFkB)
OCCNc1nc2ccccc2nc1NCCO	none
Cc1ccc(/C=C2\SC(=S)N(CCCC(=O)Nc3cc(C)on3)C2=O)cc1	TWEAK Fn14 block 73
O=C1C(Cl)=C(NC(=O)c2ccccc2)C(=O)C(Cl)=C1NC(=O)c1ccccc1	Peg3 prom inh 103.0
COCCn1c(-c2ccc(OC)cc2)cnc1SCC(=O)Nc1cc(C)on1	none
Cc1ccnc2c1ccc1ccccc12	none
COc1ccccc1N(Cc1cc(=O)[nH]c2ccccc12)C(=O)c1ccccc1	TWEAK Fn14 block 80.6, TROY signal inh 81.7
Cc1cc(/C=C2\Sc3ccccc3N2C)cc(C)[n+]1CC1CCCO1 (centres undefined)	Peg3 prom inh 70, Shn3 inh set2 89, MITF TRPM1 inh 74
O=C(NCc1cccnc1)/C(=C\c1ccc(-c2ccc(Cl)c(Cl)c2)o1)S(=O)(=O)c1ccccc1	Peg3 prom inh 102, TWEAK Fn14 block 105, Shn3 inh set2 98, TROY signal inh 89, MITF TRPM1 inh 90, EBV LMP1 NFkB 87
Cn1c(=O)c2[nH]c(Cc3ccsc3)nc2n(C)c1=O	none
COc1cc(NC(=O)c2noc3c2CCC3)c(OC)cc1Cl	none
Nn1c(SCC(=O)Nc2ccc3c(c2)OCCO3)nnc1-c1ccccn1	TWEAK Fn14 block 77
N#C/C(=C\c1c(F)cccc1Cl)S(=O)(=O)c1ccccn1	none
COC(=O)c1sc(NC(=S)NC(=O)c2cccc(Br)c2)nc1C	none
N#CCCn1ccc(NC(=O)c2ccc(Cl)cc2)n1	TWEAK Fn14 block 67 (no result: TROY signal inh)
CCSc1nc2ccc(OC)cc2cc1C#N	EBV LMP1 NFkB 77.6
O=C(NCCCl)Nc1ncn[nH]1	Peg3 prom inh 100.2
COc1ccc(C(=O)c2ccccc2)c2c(O)ccc(C(=O)c3ccccc3)c12	TWEAK Fn14 block 57
CC(=O)C[C@H](O)CC(=O)[C@H]1OC(=O)[C@@H](C)CCCCc2ccccc21	none
Cc1csc(CNc2ncnc3ccc(-c4cccnc4)cc23)c1	none
CC(OC(=O)c1cccc(S(=O)(=O)N2CCCC2)c1)C(=O)NC1CCCCC1C (centres undefined)	none
Cc1ccc(-c2nc(-c3ccccn3)no2)cc1[N+](=O)[O-]	TWEAK Fn14 block 62
O=C(COC(=O)c1nc(Cl)c(Cl)c(Cl)c1Cl)c1ccc[nH]1	Peg3 prom inh 51.3, TROY signal inh 67.2
